Active and inactive are the calls of the source.

The values below come from PubChem BioAssay.

For test [1], the system named is Plasmodium falciparum Sir2 (PF13_0152, Sir2A). Briefly: pfSir2 binders on small-molecule microarrays, primary screen, biochemical, small-molecule microarray, 635 nm fluorescence (AID 1098).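 Also: score merges spot fluorescence intensity with its signal-to-noise ratio.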 The conditions noted are these: small-molecule microarray binding, fluorescence 635 nm; higher = more signal.
Test [2] is described as follows: small-molecule microarray binders of probe aDKK1, primary screen, biochemical, biotinylated probe, 635/667 nm fluorescence (AID 1099).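 Also: score merges 667nm spot fluorescence with signal to noise across triplicate slides.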 The conditions noted are these: higher = more signal.
A short description of test [3]: small-molecule microarray binders of probe aCHRDL2, primary screen, biochemical, biotinylated probe, 635/667 nm fluorescence (AID 1100). Conditions: higher = more signal.
A short description of test [4]: splicing luciferase reporter signal modulators, primary screen, spliceosome inhibition project, cell-based, HEK293, splice +/- reporter (AID 1101).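 Also: HEK293 cells carrying a splicing-competent luciferase reporter gene; test concentration not given here.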 The conditions noted are these: luminescence, 24 h, higher = more signal, called active from +8 up or from −8 down.
Test [5] deals with Fibroblast growth factor 10 (Homo sapiens) (UniProt O15520). Put plainly: FGF10 binders on small-molecule microarrays, primary screen, biochemical, small-molecule microarray, 635 nm fluorescence (AID 1102). Conditions: FGF10 binding, fluorescence 635 nm, higher = more signal.
Test [6] relates to glycogen synthase kinase-3 (GSK3A per assay name; protocol says GSK3B). Briefly: GSK3 binders on small-molecule microarrays, primary screen, biochemical, small-molecule microarray, 635 nm fluorescence, GSK3A (AID 1103). Also: the record names both GSK3A and GSK3B. The conditions noted are these: small-molecule microarray binding, fluorescence 635 nm; higher = more signal.
In test [7] the target is Epidermal growth factor receptor (Homo sapiens) (UniProt P00533). Put plainly: EGFR binders on small-molecule microarrays, primary screen, biochemical, small-molecule microarray, 635 nm fluorescence (AID 1104).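 Also: score merges 667 nm emission intensity with spot signal to noise over triplicate slides.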 Conditions: EGFR binding, higher = more signal.
Test [8] concerns the target Follistatin-related protein 3 (Homo sapiens) (UniProt O95633). Briefly: FSTL3 binders on small-molecule microarrays, primary screen, biochemical, small-molecule microarray, 635 nm fluorescence (AID 1105).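 Also: score merges emission near 667 nm and signal to noise per printed spot across three slides.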 The conditions noted are these: FSTL3 binding, higher = more signal.
The target in test [9] is Dickkopf-related protein 1 (Homo sapiens) (UniProt O94907). Put plainly: DKK1 binders on small-molecule microarrays, primary screen, biochemical, small-molecule microarray, 635 nm fluorescence scan (AID 1106).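 Also: score merges emission near 667 nm with signal to noise over three replicate slides.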 The conditions noted are these: DKK1 binding, higher = more signal.
The test system of test [10] is Inhibin beta A chain (activin A). Put plainly: INHBA (activin A) binders on microarrays, primary screen, biochemical, small-molecule microarray, 635 nm fluorescence scan (AID 1107).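 Also: mouse activin A protein probed at 4.33 µg/mL on printed slides; score merges bound-protein fluorescence near 667 nm with spot signal-to-noise.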 The conditions noted are these: small-molecule microarray binding, higher = more signal.
For test [11], the system named is Human papillomavirus type 1a protein E7 (residues 44-93). Put plainly: HPV1a E7 fragment binders on microarrays, primary screen, biochemical, small-molecule microarray, residues 44-93, 635 nm fluorescence (AID 1108).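 Also: E7 fragment applied at 1 µg/mL in TBST for 1 h at 4 C; score combines spot fluorescence with its signal to noise ratio.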 The conditions noted are these: small-molecule microarray binding, fluorescence 635 nm; higher = more signal.
Test [12] in a line: modulators of HCV replicon luciferase signal, primary screen, HCV replication inhibitor project, Huh7 cells, luciferase reporter (AID 1109).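 Also: huh7 hepatoma cells harbouring a luciferase neomycin HCV replicon reporter; luciferase luminescence as measure of HCV replicon replication; test concentration not given here.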 The conditions noted are these: 48 h, higher = more signal.
The target in test [13] is Left-right determination factor 2 (Homo sapiens) (UniProt O00292). Briefly: LEFTY2 binders on small-molecule microarrays, primary screen, biochemical, small-molecule microarray, 635 nm fluorescence scan (AID 1110). The conditions noted are these: LEFTY2 binding, higher = more signal.
For test [14], the target named is Calmodulin-1 (Homo sapiens) (UniProt P0DP23). Briefly: CALM1 binders on microarrays, EGTA buffer, profiling panel, biochemical, small-molecule microarray, Cy5-labelled CALM1 (AID 1111).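 Also: labelled calmodulin applied in Tris saline Tween buffer holding calcium plus EGTA and DTT.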 Conditions: Cy5-CALM1 binding fluorescence, higher = more signal.
For test [15] the target is unchanged. Put plainly: calcium-bound CALM1 binders on microarrays, profiling panel, artefact control for SMM control-protein annotation, biochemical, small-molecule microarray, Cy5-labelled CALM1, plus calcium (AID 1112).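 Also: score merges spot fluorescence with signal to noise from triplicate slides.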 The conditions noted are these: Cy5-CALM1 binding fluorescence, higher = more signal.
Test [16] can be described thus: small-molecule microarray binders of probe aWnt5a, primary screen, biochemical, biotinylated probe, 635/667 nm fluorescence (AID 1113).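 Also: score merges 667 nm fluorescence intensity with signal-to-noise per printed feature.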 The conditions noted are these: higher = more signal.
A short description of test [17]: small-molecule microarray binders of probe aShh, primary screen, biochemical, biotinylated probe, 635/667 nm fluorescence (AID 1114).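 Also: probe is biotin-labelled aShh protein from a stem cell growth factor screen; measures binding of labelled protein to compounds printed on the slide; score merges feature fluorescence at 667 nm with signal-to-noise.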 Conditions: higher = more signal.
The nature of test [18]: small-molecule microarray binders of probe aNog, primary screen, biochemical, biotinylated probe, 635/667 nm fluorescence (AID 1115).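 Also: probe is biotinylated aNog protein used at 0.15 µg/mL for 1 h at 4 C; z-score combines 667 nm fluorescence of each spot with its signal to noise.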 Conditions: higher = more signal.
Test [19] deals with Torsin-1A-interacting protein 1 (Homo sapiens) (UniProt Q5JTV8). Put plainly: LAP1 binders from COS7 cell lysate, primary screen, small-molecule microarray, 635/667 nm fluorescence (AID 1116). The conditions noted are these: COS7-hLAP1 lysate binding, 635 nm fluorescence, higher = more signal.
In test [20] the target is Alpha-bungarotoxin (Bungarus multicinctus) (UniProt P60615). Put plainly: alpha-bungarotoxin binders on microarray, profiling panel, artefact control for SMM control protein annotation, biochemical, small-molecule microarray, Alexa647 label, 635/667 nm fluorescence (AID 1117). The conditions noted are these: alpha-BTX-A647 binding fluorescence, higher = more signal.
Alpha-bungarotoxin (Bungarus multicinctus), sequence (P60615 whole entry, looked up): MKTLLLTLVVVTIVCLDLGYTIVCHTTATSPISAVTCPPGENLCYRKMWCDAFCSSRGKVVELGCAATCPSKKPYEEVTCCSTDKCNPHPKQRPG

Dickkopf-related protein 1 (Homo sapiens), sequence (O94907 whole entry, looked up): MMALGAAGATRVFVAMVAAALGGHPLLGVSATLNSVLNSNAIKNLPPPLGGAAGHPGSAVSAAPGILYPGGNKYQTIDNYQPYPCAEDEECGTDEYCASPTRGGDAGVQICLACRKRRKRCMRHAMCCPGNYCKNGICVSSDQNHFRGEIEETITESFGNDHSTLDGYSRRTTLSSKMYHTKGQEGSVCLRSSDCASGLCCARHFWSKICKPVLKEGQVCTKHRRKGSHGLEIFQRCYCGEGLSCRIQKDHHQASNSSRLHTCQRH
Follistatin-related protein 3 (Homo sapiens), sequence (O95633 whole entry, looked up): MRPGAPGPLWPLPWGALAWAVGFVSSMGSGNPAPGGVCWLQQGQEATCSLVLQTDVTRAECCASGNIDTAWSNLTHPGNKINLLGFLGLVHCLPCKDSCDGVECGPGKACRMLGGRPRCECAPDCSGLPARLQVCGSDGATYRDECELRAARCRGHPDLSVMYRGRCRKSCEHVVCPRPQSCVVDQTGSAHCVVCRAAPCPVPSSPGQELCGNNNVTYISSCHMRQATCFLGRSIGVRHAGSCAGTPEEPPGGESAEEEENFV
Fibroblast growth factor 10 (Homo sapiens), sequence (O15520 whole entry, looked up): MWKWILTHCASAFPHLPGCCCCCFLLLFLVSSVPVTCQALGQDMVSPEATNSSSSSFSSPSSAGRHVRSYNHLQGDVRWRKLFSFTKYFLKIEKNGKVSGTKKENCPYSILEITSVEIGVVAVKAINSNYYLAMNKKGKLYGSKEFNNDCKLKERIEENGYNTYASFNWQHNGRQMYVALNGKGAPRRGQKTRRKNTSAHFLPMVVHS
Torsin-1A-interacting protein 1 (Homo sapiens), sequence (Q5JTV8 whole entry, looked up): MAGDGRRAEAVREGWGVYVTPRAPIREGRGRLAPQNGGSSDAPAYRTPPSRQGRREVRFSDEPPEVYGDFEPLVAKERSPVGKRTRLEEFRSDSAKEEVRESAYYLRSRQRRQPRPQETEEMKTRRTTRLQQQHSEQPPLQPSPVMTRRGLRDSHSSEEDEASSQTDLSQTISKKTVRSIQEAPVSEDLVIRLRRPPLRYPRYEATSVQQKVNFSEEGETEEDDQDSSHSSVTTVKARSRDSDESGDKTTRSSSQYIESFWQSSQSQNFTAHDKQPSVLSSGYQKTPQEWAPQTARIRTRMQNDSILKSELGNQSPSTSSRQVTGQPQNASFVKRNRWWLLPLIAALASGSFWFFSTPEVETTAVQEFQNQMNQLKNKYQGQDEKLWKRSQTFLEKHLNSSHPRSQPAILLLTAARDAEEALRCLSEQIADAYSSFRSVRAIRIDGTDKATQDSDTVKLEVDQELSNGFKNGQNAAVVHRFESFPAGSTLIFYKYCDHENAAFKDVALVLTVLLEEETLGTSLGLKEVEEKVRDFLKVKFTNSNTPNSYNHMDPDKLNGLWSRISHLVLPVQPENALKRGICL
Left-right determination factor 2 (Homo sapiens), sequence (O00292 whole entry, looked up): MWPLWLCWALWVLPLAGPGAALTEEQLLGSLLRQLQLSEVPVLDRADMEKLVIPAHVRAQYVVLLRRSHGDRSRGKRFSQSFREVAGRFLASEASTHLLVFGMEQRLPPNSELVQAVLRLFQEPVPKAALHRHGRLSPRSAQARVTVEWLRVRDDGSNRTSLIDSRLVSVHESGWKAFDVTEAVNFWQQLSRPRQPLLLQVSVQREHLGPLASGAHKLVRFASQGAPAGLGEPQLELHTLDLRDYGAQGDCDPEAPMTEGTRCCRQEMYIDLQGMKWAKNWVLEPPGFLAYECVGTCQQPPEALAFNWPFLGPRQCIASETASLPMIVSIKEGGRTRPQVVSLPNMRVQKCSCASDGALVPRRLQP
Epidermal growth factor receptor (Homo sapiens), sequence (P00533 whole entry, looked up): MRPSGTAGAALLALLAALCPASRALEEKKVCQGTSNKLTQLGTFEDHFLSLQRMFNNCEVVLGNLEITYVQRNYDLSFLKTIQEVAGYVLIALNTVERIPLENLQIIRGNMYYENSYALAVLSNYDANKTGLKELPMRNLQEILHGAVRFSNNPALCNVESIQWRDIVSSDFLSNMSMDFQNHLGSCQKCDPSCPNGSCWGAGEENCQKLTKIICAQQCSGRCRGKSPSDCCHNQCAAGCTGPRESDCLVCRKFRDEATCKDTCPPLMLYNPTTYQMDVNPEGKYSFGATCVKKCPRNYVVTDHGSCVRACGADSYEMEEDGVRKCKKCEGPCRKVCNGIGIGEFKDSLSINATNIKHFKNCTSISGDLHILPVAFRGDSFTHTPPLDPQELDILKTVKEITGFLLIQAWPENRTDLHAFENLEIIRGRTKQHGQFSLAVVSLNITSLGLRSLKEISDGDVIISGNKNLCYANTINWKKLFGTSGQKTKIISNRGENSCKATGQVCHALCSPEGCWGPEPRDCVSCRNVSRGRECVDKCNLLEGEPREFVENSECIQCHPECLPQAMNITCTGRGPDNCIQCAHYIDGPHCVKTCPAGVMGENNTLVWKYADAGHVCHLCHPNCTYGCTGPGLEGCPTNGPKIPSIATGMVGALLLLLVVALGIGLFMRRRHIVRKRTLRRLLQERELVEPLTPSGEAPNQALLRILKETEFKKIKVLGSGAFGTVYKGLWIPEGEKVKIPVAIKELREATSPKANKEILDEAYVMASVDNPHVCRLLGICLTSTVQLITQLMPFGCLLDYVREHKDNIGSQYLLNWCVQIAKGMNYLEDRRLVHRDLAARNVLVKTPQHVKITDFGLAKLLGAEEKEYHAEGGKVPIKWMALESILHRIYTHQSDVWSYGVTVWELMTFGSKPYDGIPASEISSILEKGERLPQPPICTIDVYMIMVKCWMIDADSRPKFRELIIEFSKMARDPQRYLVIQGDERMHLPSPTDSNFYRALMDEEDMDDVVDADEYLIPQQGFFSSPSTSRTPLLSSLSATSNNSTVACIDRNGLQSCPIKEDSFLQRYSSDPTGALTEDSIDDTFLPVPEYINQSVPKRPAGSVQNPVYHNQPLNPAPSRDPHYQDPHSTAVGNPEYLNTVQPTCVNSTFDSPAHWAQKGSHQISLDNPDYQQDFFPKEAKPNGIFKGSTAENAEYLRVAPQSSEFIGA

Turning to `COc1ccc([C@H]2C[C@H]3C(I)=C[C@@H]2C(=O)[C@]32CO2)cc1`, the composite z-score in test [1] is 0.802; in test [2], 0.168; in [3] it was -0.206; in [5] it was 0.66; in [6] it was -0.611; in test [7], -0.0989. Further, the composite z-score in [8] is 0.926; in test [9], 0.726; in test [10] it was 0.508; in test [11], -1.2; in test [13], 0.178; in [14] it was -0.978. Besides, the composite z-score in test [15] was -1.53; in test [16] it was -0.222; in [17], -0.407; in test [18], -0.1; in [19] it was 0.498; in [20], 0.957. In addition, the z-score in test [4] was -0.568 (inactive); in test [12], -3.32.

As for `CC(=CC1CCCCC1)[C@@H](NC(=O)c1cccnc1)c1ccc(-c2ccccc2)cc1`, the composite z-score in test [1] was -0.178; in test [2], -0.0066; in test [3], 0.849; in test [5], -0.599; in test [6] it was -1.11; in test [7], -0.419. Besides, the composite z-score in [8] was -0.195; in [9], -0.44; in [10] it was 0.679; in test [11], 0.0493; in test [13], -0.405; in test [14] it was 0.139. The composite z-score in test [15] was 0.735; in test [16], -0.13; in test [17] it was -0.0403; in test [18], 0.747; in test [19], -0.217; in test [20], -0.124. In addition, the figures for the z-score in test [4] and in test [12] were 0.772 (inactive) and -2.14, respectively.

On to `CC=CC(O)C1C=CC2C(=O)N(C)C(=O)C2N1N(c1ccccc1)c1ccccc1` (stereo not given), for which the composite z-score was 0.293 in test [1]; -0.0262 in [2]; 0.211 in test [3]; 0.128 in [5]; -0.343 in test [6]; 1.19 in test [7]. Also, the composite z-score in [8] is -0.315; in [9], 0.653; in [10], 1.12; in test [11], -1.28; in [13] it was 0.36; in test [14] it was -0.54. In addition, the composite z-score in [15] is -1.3; in test [16], -0.104; in test [17] it was -0.0769; in [18], -0.0281; in test [19], 1.13; in test [20] it was 0.721. The z-score in [4] is 1.06 (inactive); in test [12] it was -0.332.

Regarding `C[N+](C)(C)CCCC[C@@H]1NC(=O)[C@H]2C[C@@H](C(=O)NCCCCCCNC(=O)CS)[C@@H](c3ccc(O)cc3)N2C1=O`, the composite z-score in [1] was -0.783; in [2], -0.0452; in test [3], 0.782; in test [5], -0.347; in test [6], -1.09; in test [7], -0.805. Further, the composite z-score in [8] is -0.884; in test [9], -0.628; in [10], 0.507; in test [11] it was -1.07; in test [13], -1.4; in test [14] it was -0.493. Moreover, the composite z-score in test [15] is 0.55; in test [16] it was -0.178; in [17], -0.138; in [18], -0.0604; in test [19], 1.51; in [20], 0.539. In addition, the values for the z-score in test [4] and in test [12] were -0.45 (inactive) and -0.237, respectively.

Take `CC(c1ccccc1)C(O)C1C=CC2C(=O)N(C)C(=O)C2N1NC(=O)OC(C)(C)C` (stereo not given): the composite z-score in [1] was 1.16; in [2] it was 0.354; in test [3] it was 0.488; in test [5], 1.02; in test [6] it was 1.28; in [7], 0.469. Besides, the composite z-score in [8] is 0.907; in test [9], 0.237; in test [10] it was 0.633; in test [11], 0.664; in test [13], -0.0606; in test [14] it was 2.55. Besides, the composite z-score in [15] was 0.265; in [16], 0.0377; in [17] it was -0.273; in test [18] it was 1.54; in test [19], 2.11; in test [20] it was 1.29. Besides, the z-score in [4] is 1.18 (inactive); in test [12], 0.658.

For the molecule `CCCCN1CC=CC23O[C@@H]4/C=C\CCCOC(=O)C4[C@H]2C(=O)N(CCCCCO)[C@@H]3C1=O` (stereo not given in full), the composite z-score is 1.29 in [1]; -0.37 in [2]; -0.167 in test [3]; -0.552 in [5]; -1.34 in test [6]; -1.13 in [7]. Further, the composite z-score in test [8] is -1.08; in test [9], -0.443; in [10] it was 0.653; in test [11] it was -0.766; in test [13], -0.68; in test [14], -0.803. The composite z-score in test [15] was -1.24; in test [16] it was -0.172; in test [17], -0.221; in test [18] it was -0.357; in test [19], 0.328; in test [20] it was -0.509. Further, the z-score is 1.08 (inactive) in [4] and -0.895 in test [12].
